DT40 TDP1 no CPT: qHTS for Inhibitors of human tyrosyl-DNA phosphodiesterase 1 (TDP1): qHTS in cells in absence of CPT. DT40 Tdp1-/- hTDP1 cells, no CPT, ATP luminescence, 48 h. Potency, µM (series often up to 46.2 µM), without a hit: at the top dose activity change, negative = growth inhibition, usual class: inhibitors. 15% of 420,000 active. AID 686978, 2013; further: potency means the concentration at half of the fitted maximal effect; nearly all actives have a fitted effect of over 55% in size
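Cells were dispensed at 400 per well, compounds added by pin tool, plates incubated ≥48 hr at 37 °C, then CellTiter-Glo added for 30 min at room temperature before luminescence reading. Line: DT40 Tdp1-/- complemented with hTDP1; camptothecin omitted.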
HT1080NT lethal: kills 2HG-producing HT-1080-NT fibrosarcoma cells; Potency, µM (doses to about 46.1 µM), inactives show at the highest dose activity, negative = less viability, most hits filed as cytotoxic; 1.6% of 360,000 active; HT-1080-NT fibrosarcoma viability, CellTiter-Glo ATP luminescence, 48 h;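 further: NT is the 2HG producing partner of a matched IDH1 knockdown line; potency means the concentration at half of the fitted maximal effect; 0% = DMSO-treated cells and -100% = media-only wells without cells; nearly all actives have a fitted effect of over 55% in size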
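Viability of the 2HG-overproducing fibrosarcoma line after 48 hours of compound exposure at 37 degrees C was determined by luminescence with CellTiter-Glo, and concentration-effect curves were then fitted and categorized.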
IL1B secr inh: inflammasome signaling inhibition, IL-1 beta readout | THP-1 LPS/ATP IL-1B secretion, AlphaLISA, 16 h; hits give low values | activity change, % at 57.5 µM | 4.7% of 360,000 active | AID 743279; in the data active means activity change below about -50%; inconclusive means mostly about -30% to -49%
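Secreted IL-1B measured by AlphaLISA bead assay after 16 h compound exposure of THP-1 cells; compounds (final up to 57.5 uM) added 1 h before LPS (250 ng/mL) and ATP (1.25 mM) stimulation; lower signal means less secretion.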
HT1080 IDH1KD tx: kills HT-1080 cells with IDH1 knockdown | Potency, µM (highest dose often 46.1 µM), for the others: at the highest dose activity, negative = toxicity, most hits filed as cytotoxic | 2% of 360,000 active | HT-1080 IDH1 knockdown viability, ATP luminescence, 48 h | AID 686971;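 further: potency means the concentration at half of the fitted maximal effect; 0% = DMSO wells and -100% = cell-free medium wells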
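Knockdown cells (IDH1KD HT-1080) received compounds 2 h after plating at 750 cells/well and were kept 48 h at 37 °C in 5% FBS RPMI. A CellTiter-Glo luminescence read gave % activity for curve fitting.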
12-LOX inh: ALOX12 (human) lipoxygenase inhibition; P18054; purified 12hLO, xylenol orange hydroperoxide absorbance; Potency, µM (top dose mostly 108 µM), without a hit: at the highest dose activity change, negative = inhibition, actives largely listed as inhibitors; 1.1% of 580,000 active; AID 1671190; further: potency means the concentration at half of the fitted maximal effect
Target sequence (P18054 whole entry, looked up): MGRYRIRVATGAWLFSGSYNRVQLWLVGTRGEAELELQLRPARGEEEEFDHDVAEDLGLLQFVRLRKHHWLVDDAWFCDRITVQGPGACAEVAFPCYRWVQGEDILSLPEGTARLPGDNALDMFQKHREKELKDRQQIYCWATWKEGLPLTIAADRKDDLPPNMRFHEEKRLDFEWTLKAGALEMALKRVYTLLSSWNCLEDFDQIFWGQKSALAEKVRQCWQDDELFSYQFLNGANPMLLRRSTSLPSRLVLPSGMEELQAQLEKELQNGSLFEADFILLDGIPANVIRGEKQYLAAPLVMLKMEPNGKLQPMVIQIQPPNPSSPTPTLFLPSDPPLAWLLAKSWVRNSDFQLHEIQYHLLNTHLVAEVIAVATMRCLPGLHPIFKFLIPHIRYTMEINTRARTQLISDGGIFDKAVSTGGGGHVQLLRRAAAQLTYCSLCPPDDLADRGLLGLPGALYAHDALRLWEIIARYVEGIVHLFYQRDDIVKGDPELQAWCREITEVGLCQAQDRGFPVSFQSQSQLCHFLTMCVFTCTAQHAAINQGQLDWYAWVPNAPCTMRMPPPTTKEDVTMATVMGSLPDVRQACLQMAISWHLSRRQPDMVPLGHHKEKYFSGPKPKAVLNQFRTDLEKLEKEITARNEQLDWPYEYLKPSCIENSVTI
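Purified human 12hLO at 150 nM in 25 mM Hepes, 0.01% Triton X-100, pH 7.0, preincubated 15 min at room temperature with compound. Reaction started with 40 uM arachidonic acid, 30 min at room temperature. Hydroperoxide measured by Fe-xylenol orange, 573/405 nm absorbance ratio.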
DT40 TDP1 CPT: DT40-hTDP1 cell growth loss with CPT; Potency, µM (doses to about 46.2 µM), for inactives: at the top dose activity change, negative = growth inhibition, usual class: inhibitors; 12% of 420,000 active; chicken DT40 Tdp1-/-;hTDP1 cells + 20 nM CPT, ATP luminescence, 48 h; further: potency means the concentration at half of the fitted maximal effect; nearly all actives have a fitted effect of over 55% in size
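Chicken DT40 Tdp1-/- cells stably complemented with human TDP1 were seeded at 400 cells/well in medium containing 20 nM camptothecin, exposed to pin-transferred compounds, and grown at 37 °C for at least 48 hr. Viability was read as ATP luminescence.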
An asterisk follows results filed as active; u = inconclusive; x = not tested or not shown; [ ] = dose if it differs, or a comment. Shown is part of a subset that was picked to be rich in hits. Unless noted, the call rests on the fitted dose curve; in most records, active means well fitted curve in the direction sought with a large enough effect; inconclusive means small, poorly fitted or top-dose-only effect, or another doubt; inactive means no such curve, though single readings can be large; an effect the other way counts as inactive or inconclusive. Unless noted, on the % scale 0 is the no-effect control and ±100 the full control effect.

SMILES	DT40 TDP1 no CPT	HT1080NT lethal	IL1B secr inh	HT1080 IDH1KD tx	12-LOX inh	DT40 TDP1 CPT
Cc1cccc(C2CC(c3ccc(Br)cc3)Nc3nc(N)nn32)c1 (stereo not drawn)	23.1µM*	1.7%	-13.8	0.2%	-5.2%	20.6µM*
COc1ccc(NC(=O)Cn2c(-c3ccc(F)cc3)nc(C)c(CCO)c2=O)cc1OC	x	x	x	x	37.9%	x
Cc1cc(NC(=O)c2cc(-c3ccc(C)s3)nc3ccccc23)no1	u	6.6%	40.3	-1.7%	u	u
CCOc1ccccc1NC(C)C(=O)NC(=O)NC1CCCCC1 (stereo not drawn)	-28.0%	0.6%[9.24 µM]	38.8	-2.5%	107.3%	18.4µM*
COc1cc2ccnc(C=NO)c2cc1OC	20.6µM*	-10.4%	u	u	26.5%	20.6µM*
CN1CCN(c2ccc(Cl)cc2NC(=O)c2cc(=O)[nH]c3ccccc23)CC1	u	-26.7%	-18.3	-0.5%	-1.2%	u
CSCCC(NS(=O)(=O)c1ccc2ccccc2c1)C(=O)OCC(=O)c1ccc(C(C)C)cc1 (stereo not drawn)	16.4µM*	-3.0%	3.0	-14.4%	-15.4%	23.1µM*
O=C(CCCSCCCC(=O)NN=Cc1ccccc1)NN=Cc1ccccc1	23.1µM*	-8.0%	-2.8	-2.3%	-2.6%	u
COc1ccc(S(=O)(=O)N2CCOC[C@H](Oc3cnccn3)C2)cc1	x	x	x	x	-15.0%[176 µM]	x
COc1ccc(-c2oc3ccc(N4CCOCC4)cc3c2C#CCO)cc1	u	u	-22.8	u	u	u
COC(=O)[C@]12CCCCC=C1N(Cc1ccc(Cl)cc1Cl)C(=O)[C@H](CC(=O)NCc1cccc(C(F)(F)F)c1)C2	u	u	-3.5	u	-5.1%	u
CC(=O)Oc1cccc(C(=O)Nc2ccc(-c3nc4cc(C)ccc4o3)cc2)c1	x	x	x	x	-1.5%	x
O=C1NC(c2ccccc2Cl)Nc2ccccc21 (stereo not drawn)	18.4µM*	u	63.4	u	0.0%	u
CCN1/C(=C2\SC(=S)N(Cc3ccccc3)C2=O)Sc2ccccc21	u	11.2%	-3.4	11.7%	-20.9%	-23.4%
O=C1c2ccccc2C(=O)N1CCN1CCOCC1	-7.6%	-1.8%	-26.8	0.0%	3.8%[57.4 µM]	21.8%
COc1cccc(C(=O)Nc2ccccc2C(=O)N2CCCC2)c1	-1.2%	17.7%	9.2	13.8%	-5.6%	4.4%
COCCO[C@H]1C(=O)N(C2CCN(S(=O)(=O)C(C)C)CC2)[C@H]1c1ccncc1	x	x	x	x	27.9%	x
Cc1cccc(-c2nc(C#N)c(N3CCCCCC3)o2)c1	u	-0.3%	-56.8*	0.4%	8.0%	29.1µM*
O=C1CCN(S(=O)(=O)c2ccccc2)CCCC(C(=O)NC2CC2)CCN1 (stereo not drawn)	x	x	x	x	36.0%	x
Cc1ccc(/C=C/C(=O)Nc2ccc3nc(N4CCC(C)CC4)cc(C)c3c2)cc1	3.66µM*	x	x	x	u	5.8µM*
CN(CCOc1ccc(Cl)cc1)C(=O)c1cc(-c2ccco2)nc2ccccc12	u	-4.9%	-80.9*	-14.2%	u	u
CCC(=O)c1cn([C@@H](CCC(OC)OC)CC(=O)OC(C)(C)C)cc1CC	-26.6%	12.4%	-9.3	8.8%	-2.1%	-19.7%
CN1CCN(c2ncc3nc(-c4cccs4)c(=O)n(Cc4ccc(F)cc4)c3n2)CC1	u	x	x	x	u	13µM*
COc1ccccc1CNC(=O)c1ccc2nc(N3CCOCC3)sc2c1	-25.9%	19.7%	2.7	8.6%	6.5%	-9.1%
O=C(CN1C(=O)S/C(=C\c2ccccc2F)C1=O)NC1C=CS(=O)(=O)C1 (stereo not drawn)	u	-0.4%	-70.0*	-17.0%	-16.4%	14.6µM*
SMILES	DT40 TDP1 no CPT	HT1080NT lethal	IL1B secr inh	HT1080 IDH1KD tx	12-LOX inh	DT40 TDP1 CPT
CCOc1ccc(NC(=O)c2ccc(NC(=O)c3cn4c5c(c(N6CCN(C)CC6)c(F)cc5c3=O)OCC4C)cc2)cc1 (stereo not drawn)	4.61µM*	-8.9%	-12.3	9.0%	u	5.17µM*
COc1cccc(CN2CCN(Cc3cccn3-c3cccnc3)CC2CCO)c1 (stereo not drawn)	u	-1.3%	-4.5	-2.9%	-0.5%	-23.8%
Cc1ccc(SCCNC(=O)c2ccc(C)c(S(=O)(=O)Nc3cccc(C)c3)c2)cc1	-12.0%	u	-57.0*	u	-22.8%	u
CCOc1ccc(C2c3[nH]c4ccccc4c3CCN2C(=O)CSc2ccccc2)cc1 (stereo not drawn)	20.6µM*	x	x	x	-20.3%	u
ClCCn1cnc2c(SCc3ccccc3)ncnc21	1.84µM*	1.2%	-55.5*	u	1.2%	u
COCCNC(=O)CCc1c(C)nc2c(-c3ccc(F)cc3)c(C)nn2c1C	-23.2%	-1.3%	-23.3	-8.8%	-10.1%	-12.7%
COc1cc(OC)cc(C(=O)Nc2ccc(-c3nc4ccccc4o3)cc2)c1	16.4µM*	u	46.5	u	0.0%	16.4µM*
CC(=O)Nc1ccc(C(=O)Nc2ccc3c(c2)OCCO3)cc1	-18.1%	-6.6%	-12.7	-4.9%	7.4%	0.3%
CCN1CCCC1CNCc1cc2c(OC)c(OC)c(OC)cc2nc1N(C)C (stereo not drawn)	-11.4%	x	x	x	13.4%	-6.9%[9.04 µM]
Cc1ccccc1OCC(=O)NCC(c1ccc(Cl)cc1)N1CCOCC1 (stereo not drawn)	16.4µM*	x	x	x	4.0%	20.6µM*
CCOC(=O)c1sc2nc(CSc3ccccc3)nc(NCCN(C)C)c2c1C	u	18.4µM*	u	u	-15.4%	16.4µM*
COc1ccccc1NC(=O)C(Sc1ccccc1)c1ccccc1 (stereo not drawn)	u	0.2%	16.9	-16.7%	-1.3%	20.6µM*
NC[C@H]1O[C@H](O[C@@H]2[C@@H](O)[C@@H](O[C@H]3O[C@H](CO)[C@@H](O)[C@H](N)[C@@H]3O)[C@H](N)C[C@@H]2N)[C@H](O)[C@@H](O)[C@H]1O	x	x	x	x	46.0%	x
O=C(COC(=O)Cc1ccc(F)cc1)NCc1ccccc1	x	x	x	x	-9.1%	x
COc1ccc(S(=O)(=O)N2CCOCC2)cc1NC(=O)CCCSc1ccccc1	0.3%	7.7%	0.0	8.7%	u	-29.8%
O=[N+]([O-])c1cccc(SSc2cccc([N+](=O)[O-])c2)c1	4.61µM*	18.4µM*	u	18.4µM*	2.51µM*	3.66µM*
CCC(C)CCN1C(Nc2ccccc2)=NC[C@@H]1CC(C)C (stereo partly drawn)	16.4µM*	-0.6%	-28.6	4.2%	32.1%	16.4µM*
